PubChem BioAssay AID1159580 (chemical genetic matrix, 2015)
The campaign covered roughly 5,500 compounds. About 2,000 (36%) were called active. Not shown: some 18% with an inconclusive outcome. Cut-off read from the data, not from the text of the source: active = normalized growth mostly below about 0.91 (no sharp cut-off); inconclusive = no clear call, values can overlap the other calls; inactive = mostly above about 0.92. Some of the results follow.

Assay: chemical genetic growth profiling, strain panel (AID 1159580);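 note: tested at 20 µM; growth read once vehicle control cultures reached saturation at 30 °C; 1 = growth at the plate median or of vehicle wells; lower values mean less growth of the strain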
Conditions: S. cerevisiae deletion strains, growth OD

Measured: normalized growth

COc1cc(S(C)=O)ccc1-c1nc2ncccc2[nH]1 (stereo not drawn)
inactive: locus YAL013W, strain DEP1, active compounds read low 1.01 | locus YAL021C, strain ccr4, active compounds read low 0.936 | locus YAL026C, strain drs2, active compounds read low 0.994 | locus YAL030W, strain snc1, active compounds read low 0.976 | locus YBL061C, strain skt5, active compounds read low 0.984 | locus YBR009C, strain hhf1, active compounds read low 0.956 | locus YBR021W, strain FUR4, active compounds read low 0.994 | locus YBR023C, strain chs3, active compounds read low 0.98 | locus YBR171W, strain sec66, active compounds read low 0.977 | locus YBR229C, strain ROT2, active compounds read low 1.01 | locus YBR231C, strain swc5, active compounds read low 1.01 | locus YBR279W, strain paf1, active compounds read low 0.981 | locus YCL011C, strain gbp2, active compounds read low 0.969 | locus YCL016C, strain dcc1, active compounds read low 0.959 | locus YCL029C, strain bik1, active compounds read low 0.985 | locus YCL061C, strain MRC1, active compounds read low 0.984 | locus YCL069W, strain vba3, active compounds read low 0.967 | locus YCR088W, strain abp1, active compounds read low 0.981 | locus YDL005C, strain med2, active compounds read low 0.966 | locus YDL035C, strain GPR1, active compounds read low 1 | locus YDL040C, strain nat1, active compounds read low 0.969 | locus YDL074C, strain BRE1, active compounds read low 1.04 | locus YDL101C, strain DUN1, active compounds read low 0.994 | locus YDL134C, strain PPH21, active compounds read low 1.01 | locus YDL185W, strain tfp1, active compounds read low 0.98 | locus YDL192W, strain arf1, active compounds read low 0.985 | locus YDR001C, strain nth1, active compounds read low 0.963 | locus YDR069C, strain doa4, active compounds read low 0.958 | locus YDR101C, strain arx1, active compounds read low 0.999 | locus YDR137W, strain rgp1, active compounds read low 0.973 | locus YDR150W, strain NUM1, active compounds read low 0.979 | locus YDR159W, strain sac3, active compounds read low 0.96 | locus YDR162C, strain NBP2, active compounds read low 1 | locus YDR195W, strain ref2 0.935 | locus YDR297W, strain sur2, active compounds read low 0.974 | locus YDR318W, strain mcm21, active compounds read low 0.997 | locus YDR334W, strain swr1, active compounds read low 0.97 | locus YDR335W, strain msn5, active compounds read low 0.96 | locus YDR388W, active compounds read low 0.996 | locus YDR392W, strain spt3, active compounds read low 0.848 | locus YDR502C, strain sam2, active compounds read low 0.984 | locus YEL003W, strain gim4, active compounds read low 0.98 | locus YEL037C, strain rad23, active compounds read low 0.975 | locus YEL061C, strain CIN8 (second series), active compounds read low 0.972 | locus YEL061C, strain CIN8, active compounds read low 1 | locus YER015W, strain faa2, active compounds read low 0.982 | locus YER016W, strain bim1, active compounds read low 0.978 | locus YER110C, active compounds read low 0.992 | locus YER111C, strain swi4, active compounds read low 0.972 | locus YER155C, strain BEM2 (second series), active compounds read low 0.994 | locus YER155C, strain BEM2, active compounds read low 0.978 | locus YER167W, strain BCK2, active compounds read low 1.01 | locus YFR010W, strain ubp6, active compounds read low 0.974 | locus YGL078C, strain dbp3, active compounds read low 0.993 | locus YGL086W, strain mad1, active compounds read low 0.995 | locus YGL167C, strain pmr1, active compounds read low 0.941 | locus YGL173C, strain kem1, active compounds read low 0.99 | locus YGL227W, strain vid30, active compounds read low 0.982 | locus YGL240W, strain doc1, active compounds read low 0.999 | locus YGL248W, strain PDE1, active compounds read low 0.995 | locus YGL253W, strain hxk2, active compounds read low 0.987 | locus YGR078C, strain PAC10, active compounds read low 1.02 | locus YGR135W, strain pre9, active compounds read low 0.983 | locus YGR229C, strain SMI1, active compounds read low 1.02 | locus YGR252W, strain gcn5, active compounds read low 1.01 | locus YHR013C, strain ard1, active compounds read low 0.929 | locus YHR027C, strain rpn1, active compounds read low 0.97 | locus YHR030C, strain SLT2, active compounds read low 0.984 | locus YHR079C, strain IRE1 (second series), active compounds read low 0.997 | locus YHR094C, strain hxt1, active compounds read low 0.99 | locus YHR129C, strain ARP1, active compounds read low 1 | locus YHR142W, strain chs7, active compounds read low 0.943 | locus YHR200W, strain rpn10, active compounds read low 0.991 | locus YIL066C, strain RNR3, active compounds read low 0.995 | locus YIL073C, strain SPO22, active compounds read low 0.943 | locus YIL125W, strain kgd1, active compounds read low 0.999 | locus YIR030C, strain dcg1, active compounds read low 0.988 | locus YJL092W, strain hpr5, active compounds read low 0.98 | locus YJL095W, strain BCK1 (second series), active compounds read low 0.972 | locus YJL095W, strain BCK1, active compounds read low 1.03 | locus YJL115W, strain asf1, active compounds read low 0.972 | locus YJL129C, strain trk1, active compounds read low 0.966 | locus YJL134W, strain LCB3, active compounds read low 1.01 | locus YJL154C, strain vps35, active compounds read low 0.972 | locus YJL164C, strain tpk1, active compounds read low 0.941 | locus YJL166W, strain qcr8, active compounds read low 0.984 | locus YJL168C, strain set2, active compounds read low 1 | locus YJL187C, strain SWE1 (second series), active compounds read low 0.989
